Assay outcomes (PubChem BioAssay)
Compounds with a hit are over-represented: about 2.6% of the library has one in this group of screens.
Shn3 3UTR inh: inhibitors of Schnurri-3 3'UTR reporter in osteoblasts | AID 588674 | inhibition, % at 12.5 µM | Clone20 osteoblast Shn3 3'UTR firefly luciferase, 24 h | 0.52% of 360,000 active;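 active means mean inhibition of at least 75% with every replicate also reaching 75%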
Peg3 promoter: reduces Peg3 promoter-driven luciferase expression in HeLa. AID 588405. HeLa PEG-Prom luciferase reporter, luminescence, overnight. 1.7% of 360,000 active. inhibition, % at 20 µM;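 active means inhibition of at least 50% at 20 µM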
KKLEB cytotox: reduces viability of KKLEB cystic fibrosis airway cells; KKLEB CF airway cells viability, ATPlite luminescence, overnight; stronger effect = lower value; cells stimulated with P. aeruginosa culture filtrate; activity change (cytotoxicity), % at 5 µM; 0.36% of 360,000 active; AID 602141;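 active means corrected activity change at or below -50% at 5 µM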
HIF-2a block: inhibitors of HIF-2a; 786-0 RCC cells HIF-2a reporter, luciferase luminescence, overnight; inhibition, % at 18.8 µM; 0.72% of 360,000 active; AID 624352;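 active means inhibition of the luminescence signal of 40% or more relative to plate controls, in a single-dose primary screen at 18.75 µM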
CF NFkB block: cystic fibrosis NF-kB activation inhibition; inhibition, % at 5 µM; KKLEB NF-kB-GFP reporter, PAF-induced, GFP fluorescence overnight; 0.86% of 360,000 active;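 active means at least 50% inhibition at 5 µM, scaled per plate between neutral and stimulator controls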;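 further: PAF is a Pseudomonas aeruginosa culture filtrate used as stimulus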
Each line names hits and unclear results; the compound was inactive in the other large screens; ! = repeats disagree.

COc1cc(NC(=O)c2cnc(N)o2)cc(C(=O)Nc2cccc(C(F)(F)F)c2)c1	Peg3 promoter 56!
O=C1c2ccccc2-c2nnc(-c3ccc(F)cc3)cc21	none
CCOc1cc2[nH]c(=O)n(Cc3ccc(C(=O)NCCCN4CCC(C)CC4)cc3)c(=O)c2cc1OCC	Peg3 promoter 82
CC(C)CNc1cc(N2CCCC2)ccc1[N+](=O)[O-]	Peg3 promoter 54.5
CCOC(=O)N1c2ccccc2Sc2ccccc21	none
COc1ccc(/C=C2\SC(=S)N(CCC(=O)NC3C=CS(=O)(=O)C3)C2=O)cc1 (stereo not drawn)	HIF-2a block 75
Cc1ccnc(NC(=O)c2cccc(NS(=O)(=O)c3ccccc3C)c2)c1	none
COc1cc(N)ccc1Nc1c2ccccc2nc2ccccc12	Peg3 promoter 102.6
CCN(CC)c1ccc(C(=O)NNC(=O)CCNC(=O)c2ccccc2)cc1	none
COc1ccc(CN(C)C(=O)c2cc(-c3ccc(OC)c(OC)c3)nc3ccccc23)c(OC)c1	none
COC1=C(N)C(=O)c2nc(-c3nc(C(=O)O)c(C)c(-c4ccc(OC)c(OC)c4O)c3N)ccc2C1=O	Shn3 3UTR inh 114 (no result: Peg3 promoter, KKLEB cytotox, HIF-2a block, CF NFkB block)
CC1CCN(Cc2c(C(=O)N/N=C/c3ccc(C(C)C)cc3)nnn2-c2nonc2N)CC1	Peg3 promoter 65.0
COc1ccc(C(=O)CC(=O)c2ccc(C(C)(C)C)cc2)cc1	none
COC(=O)C1=C(C)NC(C)=C([N+](=O)[O-])C1c1ccccc1C(F)(F)F (stereo not drawn)	Shn3 3UTR inh 93!
CCCC12CN(C(=O)c3ccc([N+](=O)[O-])cc3)CC(C)(CN(C(=O)c3ccc([N+](=O)[O-])cc3)C1)C2=O	none
CC(=O)Nc1ccc(N2CCOCC2)c(S(=O)(=O)Nc2ccccc2Cl)c1	none
COC(=O)c1ccc(C(=O)N(Cc2ccccc2)c2ccccc2)cc1	none
O=C(N/N=C\c1cccc(OC(=O)c2ccco2)c1)c1ccc2c(c1)OCO2	none
Cc1ccc(S(=O)(=O)n2cccc2/C=C/[N+](=O)[O-])cc1	Shn3 3UTR inh 94
CC1(C(=O)N(Cc2ccccc2)Cc2ccccc2)CC1(Br)Br (stereo not drawn)	none
CCN1CCN(/C=N/c2nc3c(s2)CCCC3)CC1	Peg3 promoter 55
COc1cccc(N=Nc2ccc(O)c3ncccc23)c1	KKLEB cytotox -81, CF NFkB block 100
CCCc1c(C(=O)N/N=C(\C)c2ccccc2O)nnn1-c1nonc1N	none
CN1CCN(C(=O)CCN2C(=O)/C(=C\c3ccc(Cl)cc3)SC2=S)CC1	none
CC(C)n1c(O)c(N=NC(=O)c2ccccc2NS(=O)(=O)c2cccs2)c2ccccc21	none
Cc1cc(Cl)cc(Cl)c1CNc1c([N+](=O)[O-])c(=O)oc2ccccc12	none
CCc1noc(C)c1C(=O)OCC(=O)Nc1nc(-c2ccc(F)c(F)c2)cs1	none
CN1CCN(c2ccc(NC(=O)COc3ccccc3[N+](=O)[O-])cc2)CC1	none
CCN(CC)CCn1nc2c3c(cccc3c1=O)-c1ccccc1-2	Peg3 promoter 106.3
COc1ccc(Cl)cc1N1CCN(CCNC(=O)Nc2ccccc2C)CC1	Peg3 promoter 51
COc1ccccc1Nc1nc(NCC(C)C)nc(N)c1[N+](=O)[O-]	CF NFkB block 55
COc1cc2ccccc2cc1C(=O)Nc1sc2c(c1C(N)=O)CCN(C(C)C)C2	Peg3 promoter 101
CN(C(=O)CSc1nc(C2CC2)n(-c2ccccc2)n1)C1CCS(=O)(=O)C1 (stereo not drawn)	none
CCCN1C(=O)S/C(=C\c2ccc(N3CCOCC3)o2)C1=O	Shn3 3UTR inh 89
COc1cccc2oc3ccc(C#CC4(N)CCCCC4)cc3c(=O)c12	Peg3 promoter 60
O=C(OCc1ccccc1)N1CCC2CC1c1ccc(N3CCNCC3)cc12 (stereo not drawn)	none
COc1ccc(-c2ccc3c(c2)C2CC3CCN2C(=O)C(C)(C)C)cc1 (stereo not drawn)	none
COc1ccc(C(C[N+](=O)[O-])C2(c3ccc(OC)c(OC)c3)C(=O)c3ccccc3C2=O)cc1 (stereo not drawn)	Shn3 3UTR inh 95, Peg3 promoter 102, HIF-2a block 87
COc1ccc(N2CCN(Cc3cc(=O)oc4cc(-c5ccccc5)c(O)cc34)CC2)cc1	Peg3 promoter 70
CC(C)n1nc(C(=O)Oc2cccc(Cl)c2Cl)c2ccccc2c1=O	none
O=C(Nc1ccc2c(c1)CN(Cc1ccco1)CC2)C1CCCO1 (stereo not drawn)	none
CC12CCC(C/C1=N\N=C1\NC(=O)/C(=C\c3ccc(Cl)cc3)S1)C2(C)C (stereo not drawn)	KKLEB cytotox -94, CF NFkB block 89
O=C(Nc1ccccc1)c1nc[nH]c1C(=O)NCCN(CCNC(=O)c1[nH]cnc1C(=O)Nc1ccccc1)CCNC(=O)c1[nH]cnc1C(=O)Nc1ccccc1	none
COc1ccccc1/C=C/CN1CCC(n2nccc2NC(=O)CCc2ccccc2)CC1	Shn3 3UTR inh 86.3
CCOC(=O)N1CCc2cc(OC)c(OC)c3c2c1cc1cc(OC)c(OC)cc13	Peg3 promoter 51
CN(C)S(=O)(=O)c1cccc(NC(=O)COc2ccccc2C(=O)Nc2ccccc2)c1	none
CCN1CCc2c(sc(NC(=O)c3ccc(S(=O)(=O)N4CCOCC4)cc3)c2C(N)=O)C1	none
CCC1CCCCN1CCCNC(=O)c1ccc(/C=C2/Sc3ccccc3NC2=O)cc1 (stereo not drawn)	Peg3 promoter 99
COc1cc2sc(-c3ccccc3OC)c(-c3ccc(OCCN4CCOCC4)cc3)c2cc1OC	none
CCCS(=O)(=O)Nc1ccc(Nc2c3ccccc3nc3ccccc23)c(OC)c1	Shn3 3UTR inh 88.0
Clc1ccc(CSc2nc3ccncc3[nH]2)cc1	KKLEB cytotox -59
CCOc1ccc(C(C#N)N2CCOCC2)cc1OC (stereo not drawn)	none
CN(CCC#N)c1ccc(/C=C(\C#N)c2ccccn2)cc1	KKLEB cytotox -51.6
COc1ccc2cc(C(=O)N3CCN(c4ccccc4OC)CC3)[nH]c2c1	none
CNc1ccc(/C=C/C(=O)c2cccc3ccccc23)cc1[N+](=O)[O-]	Peg3 promoter 67
COc1ccc(Cl)cc1Nc1nc(N)c2ccccc2n1	none
Cc1ccc(C(=O)Nc2cccc(NC(=O)c3ccc(C)o3)n2)o1	none
CCCCSc1nc(C)cc(SCC(=O)N/N=C/c2cccc(OC)c2O)n1	Peg3 promoter 53
COc1cc(F)ccc1-c1csc(C(NC(C)=O)c2cccc(F)c2)n1 (stereo not drawn)	none
Oc1ccc(N=Nc2n[nH]c(-c3ccc(Br)cc3)n2)cc1	Peg3 promoter 86
O=C(Nc1ccc(Cl)cc1)Nc1nnc(-c2ccncc2)s1	Peg3 promoter 64, KKLEB cytotox -89, CF NFkB block 84
Cc1ccc(C(=O)c2oc3ccc(Cl)cc3c2NC(=O)CN2CCN(C)CC2)cc1	Peg3 promoter 107.2
